Screening results: PubChem, The Scripps Research Institute Molecular Screening Center
M1 PAM parental – counter-screen for M1 PAMs: effect in parental CHO-K1 cells. ATP EC20, Fluo-8 calcium fluorescence; 0% at ATP EC20, 100% at ATP max. activation, % at 3 µM. 360,000 compounds, 0.02% hits. AID 602247;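 active means activation above the run cutoff, the mean activation of all test compounds plus 3 SD, cut at about 40% in these data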;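 further: peak over basal fluorescence ratio in a 140 s read after ATP addition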
CHRM1 antagonist – human CHRM1 antagonism | P11229 | CHO-K1 hM1, Fluo-8 calcium fluorescence, ACh EC80 antagonist | inhibition, % at 3 µM | 360,000 compounds, 1.3% hits | AID 588852;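 active means percent inhibition above its own plate's cutoff, namely the mean of that plate's compound wells plus 3 SD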;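 further: peak over basal fluorescence ratio during 140 s after agonist addition; 0% = ACh EC80 plus DMSO and 100% = DMSO alone without agonist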
Target sequence (P11229 whole entry, looked up): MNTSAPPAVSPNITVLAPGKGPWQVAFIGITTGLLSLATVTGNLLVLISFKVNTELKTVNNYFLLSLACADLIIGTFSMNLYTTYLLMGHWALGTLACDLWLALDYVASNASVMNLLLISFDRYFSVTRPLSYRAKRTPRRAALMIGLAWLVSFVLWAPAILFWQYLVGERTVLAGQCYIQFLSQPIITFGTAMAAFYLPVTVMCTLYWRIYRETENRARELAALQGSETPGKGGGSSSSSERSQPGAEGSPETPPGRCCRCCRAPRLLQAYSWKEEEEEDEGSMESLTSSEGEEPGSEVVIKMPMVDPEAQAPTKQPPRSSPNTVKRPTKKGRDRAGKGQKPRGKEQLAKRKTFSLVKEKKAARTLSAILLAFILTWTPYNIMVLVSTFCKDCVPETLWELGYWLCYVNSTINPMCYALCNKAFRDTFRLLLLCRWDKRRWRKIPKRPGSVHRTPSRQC
CHRM1 PAM – potentiates human M1 receptor response to acetylcholine; CHO-K1 hM1, Fluo-8 calcium fluorescence, ACh EC20; 0% = ACh EC20, 100% = maximal ACh; P11229; 360,000 compounds, 0.088% hits; activation, % at 3 µM; in the data active means activation above about 19%, passing the limit was not always enough
CHO-K1 Ca antag – M1 antagonist counterscreen hit in parental CHO-K1 cells; AID 602250; 360,000 compounds, 0.6% hits; inhibition, % at 3 µM; ATP-induced calcium, Fluo-8 fluorescence;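 active means inhibition above a per-plate cutoff, the plate's mean sample inhibition plus 3 SD, cut at about 24% in these data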;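 further: 0% = DMSO plus EC80 ATP and 100% = DMSO alone without ATP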
M1 ag parental – nonselective activator or artifact in parental CHO-K1 cells | 360,000 compounds, 0.48% hits | activation, % at 3 µM | Fluo-8 calcium fluorescence; scaled to maximal ATP response, vehicle zero; in the data active means activation above about 15%;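 further: untransfected CHO-K1 host cells lacking M1 receptor as counterscreen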
CHRM1 agonist – agonists of human M1 muscarinic receptor. CHO-K1 hM1, Fluo-8 calcium fluorescence, agonist mode; 0% DMSO, 100% acetylcholine EC100. activation, % at 3 µM. 360,000 compounds, 0.33% hits. AID 588814;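 active means activation above the run's mean compound activation plus 3 SD, cut at about 16% in these data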;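 further: peak over basal fluorescence ratio within a 140 s kinetic read after compound addition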
Active calls of the source: *; . = not tested or not shown. Sampled rows, rich in hits. Any-hit rate of the full collection: about 2.4%.

SMILES | M1 PAM parental | CHRM1 antagonist | CHRM1 PAM | CHO-K1 Ca antag | M1 ag parental | CHRM1 agonist
CCc1nnc(NC(=O)Cc2cc(OC)c(OC)c(OC)c2)s1 | -10 | 17 | -1 | 3 | 1 | -2
O=C(NC(=S)NNC(=O)c1ccccc1O)c1ccc([N+](=O)[O-])cc1 | 3 | 2 | 3 | -7 | 1 | -3
CC1SC(c2ccc(F)cc2)NC1=O (centres undefined) | 18 | -8 | 2 | -6 | 0 | -3
CC(=O)NC(=S)Nc1ccc(NC(=S)NC(=O)/C=C/c2ccco2)cc1 | 38 | -7 | 15 | -11 | 12 | 25*
COc1ccc(Nc2nnc(Cc3ccncc3)c3ccccc23)c(OC)c1 | 2 | 4 | 3 | -15 | 0 | 51*
Cc1sc2ncnc(N3CCC(C(=O)Nc4sc5c(c4C(N)=O)CCC(C)C5)CC3)c2c1C (centres undefined) | 2 | -7 | 6 | -19 | 1 | -2
CCCCn1c2ccccc2c2nnc(SCCN3CCCCC3)nc21 | -13 | 55* | -28 | 15 | 0 | -10
Cc1ccc(-c2c(C(=O)O)c3ccccc3[nH]c2=O)cc1 | 0 | 5 | -4 | -5 | -1 | -6
N#CCSc1nc2ccc(N3CCCCC3)cc2c(=O)n1Cc1ccccc1 | -4 | 22* | -23 | 7 | 0 | -7
CCCCN1CCCCC1C(=O)Nc1c(C)cc(C)cc1C (centres undefined) | 0 | 9 | 8 | 30* | 0 | -5
CCN1C(=O)C(=O)N(CC(=O)c2[nH]c(C)c(C(C)=O)c2C)C1=O | -1 | 2 | 1 | -4 | 0 | -3
N#CCCn1c(SCC(=O)N2CCN(S(=O)(=O)c3ccccc3)CC2)nc2ccccc21 | 9 | 64* | -22 | 0 | 1 | -6
COc1ccc(Br)cc1C(=O)NC(=S)Nc1ccc(CN2CCOCC2)cc1 | 22 | 32* | -17 | -23 | 3 | -4
CC1(C(=O)NS(=O)(=O)c2ccc3c(c2)CCO3)CCN1C(=O)c1ccccc1CCc1ccccc1 (centres undefined) | 12 | -18 | 11 | -6 | 0 | -4
Cc1cccc2cc3c(N)c(C(=O)Nc4ccc(N5CCOCC5)cc4)sc3nc12 | 5 | 15 | -12 | -7 | 6 | 1
CC12CN3CC(C)(CN(C1)C3c1ccccc1)C2O (centres undefined) | 10 | -3 | 6 | -4 | 0 | -1
CCOC(=O)CCCCCC(=O)Nc1ccc2c(c1)C(=O)N([C@H](C)CO)C[C@H](C)[C@@H](CN(C)S(C)(=O)=O)OCCCC[C@@H](C)O2 | 26 | -19 | 14 | -10 | 0 | -7
O=C(COC(=O)c1cncc(Br)c1)NC1CCCCCC1 | 2 | 18 | -6 | -6 | 2 | -5
COc1ccc(C(=O)Nc2ccc(Cl)c(S(=O)(=O)N3CCOCC3)c2)cc1 | 2 | 8 | -15 | -6 | 17* | 6
Cc1c(NC(=O)c2cnc(Cl)c(Cl)c2)c(=O)n(-c2ccccc2)n1C | 8 | 2 | -7 | -13 | 1 | -10
CC(C)[C@@H]1CC[C@@H](C)C[C@H]1OC(=O)C[n+]1cc(-c2ccc(Cl)cc2)n2c1CCCCC2 | 13 | 94* | -23 | 9 | 3 | -4
Cc1cc(NC(=O)C2CC(=O)N(c3cccc(Cl)c3)C2)no1 (centres undefined) | 9 | -5 | 2 | 3 | 16* | -5
CC12CNCC(C)(CN(C(c3ccccc3)c3ccccc3)C1)C2 | -5 | 59* | -22 | 15 | 0 | -6
S=C(Nc1ccc(Oc2ccccc2)cc1)NC1CCCCCC1 | 6 | 29* | -24 | 6 | 6 | -5
COc1ccc(NC(=O)COc2cccc3c2OC(C)(C)C3)cc1OC | -23 | 31* | -19 | 17 | 12 | 2
SMILES | M1 PAM parental | CHRM1 antagonist | CHRM1 PAM | CHO-K1 Ca antag | M1 ag parental | CHRM1 agonist
COc1ccc(NC(=O)/C(C#N)=C/c2ccc(OCCN3CCOCC3)c(OC)c2)c(OC)c1 | -1 | -9 | 7 | 4 | 4 | 2
CC1CCCC(C)N1C(=O)c1cc(F)c(F)cc1Cl (centres undefined) | 5 | -4 | 1 | -3 | 1 | -7
COc1ccc(C(C(=O)NCc2ccccc2)N(Cc2ccco2)C(=O)c2snc(C(N)=O)c2N)cc1 (centres undefined) | 7 | 33* | -16 | 8 | 7 | 1
CCN1CCN(c2ccc(S(=O)(=O)N3CCCC3)cn2)CC1 | 11 | 36* | -18 | -7 | 1 | -6
CCOc1ccc2c(c1)sc(N)[n+]2Cc1cc(C)cc2cccnc12 | 3 | 70* | -24 | 1 | 6 | -7
COc1ccc(Cn2cc(CN3CC(N(C)C)CS3(=O)=O)nn2)cc1 (centres undefined) | 5 | . | . | -7 | 1 | .
Cc1ccc(CC2(c3ccccc3)NC(=O)NC2=O)cc1 (centres undefined) | 19 | -19 | 8 | -11 | 0 | -3
CCN(CC)CCOC(=O)C1(c2ccc(OC)c(OC)c2)CCCC1 | 18 | 77* | -21 | -16 | 0 | -8
CCN1C(=O)/C(=C/N2CC(C)CC(C)C2)SC1=S (centres undefined) | 16 | -2 | 3 | -7 | 0 | -1
CCCc1nnc(SCC(=O)Nc2nccs2)o1 | 13 | -14 | 21 | -14 | 0 | 1
Cc1ccc(N/C(N)=N/c2nc(C)cc(C)n2)cc1 | 0 | -6 | -7 | -3 | 9 | -5
COc1cccc(S(=O)(=O)N(C)C[C@H]2OCc3cnnn3CCCC(=O)N([C@@H](C)CO)C[C@@H]2C)c1 | 8 | -17 | 5 | 0 | 0 | -1
NC(=NCc1ccc2c(c1)OCO2)NC(=O)c1ccccc1 | -8 | 24* | -10 | 13 | 2 | -3
O=C(CSc1ccc(-c2ccccn2)nn1)NCc1ccccc1 | 7 | 37* | -5 | 0 | 4 | -4
COc1ccc(S(=O)(=O)N=N/C=C2\C=CC=CN2O)cc1OC | -11 | -5 | 7 | 0 | 0 | 0
O=C(Nc1ccccc1)c1ccccc1OCc1ccc(F)cc1 | -5 | 19 | -10 | 9 | 3 | -4
COc1ccc(CC(=O)NC(=S)Nc2ccc(S(=O)(=O)NC(C)(C)C)cc2)cc1 | 29 | -15 | 9 | 1 | 11 | 24*
O=C1CCN2C=Nc3cccc4ccc1c2c34 | -8 | -13 | -3 | -2 | 18* | 25*
CCCn1ccnc1SCC(=O)Nc1c(C)n(C)n(-c2ccccc2)c1=O | 9 | 20 | -11 | -9 | 0 | -4
OC(CN1CCOCC1)CN(c1ccccc1)c1ccccc1 (centres undefined) | 1 | -1 | 0 | -6 | 0 | -8
